This is part of a sample that, as a whole, favours compounds with a hit. Of some 83,000 tested, about 20% had one in any assay.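 Negative percent growth values reflect cell death: -40 means 40% of the cells present at the start died, and -100 means all died.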 Values without a mark were called inactive. Calls of active or inactive are those of the source. Rule for the calls: active = growth percent below 10; inactive = the rest.
system: HL-60(TB) leukemia; test: NCI-60 one-dose screen, 48 h (100 = growth as untreated, 0 = no growth, -100 = all killed); details: 10 µM unless noted

Structure (SMILES) | growth
C=C1C(=O)O[C@H]2[C@H]1CC/C(COC(=O)NCCc1ccc(Br)cc1)=C\CC[C@@]1(C)O[C@@H]21 | -14% (active)
Cc1cccc(CC(=O)c2ccccc2)n1 | 86.9%
CC(C)(C)c1[nH]nc2c1C(c1cc3ccccc3[nH]c1=O)Nc1cc(C(=O)OCc3ccccc3)ccc1N2 (stereo not given) | 54.5%
c1ccc2c(c1)oc1cc3c(cc12)nnc1cccn13 | 108%
Cc1cc(-c2ccccc2)nc2ccccc12 | 90.8%
COc1ccc(C(=O)/C=C/Nc2cc(-c3ccccc3)nn2-c2ccccc2)cc1 | 93.2%
C=C1CC2(OC1=O)C(=O)N(CCCN1C(=O)C3(CC(=C)C(=O)O3)c3ccccc31)c1ccccc12 (stereo not given) | -26.5% (active)
COc1ccc(N2C(=O)C3c4[nH]c5ccc(OCc6ccccc6)cc5c4C4CCC(C(C)C)CC4C3C2=O)cc1 (stereo not given) | 68.9%
O=C(NCCNc1nccc(-c2c(-c3cccc(O)c3)nc3sccn23)n1)c1cc(N2CCOCC2)cc(C(F)(F)F)c1 | 102%
O=C(/C=C/c1c(Cl)nc2sccn12)c1ccc(F)c(F)c1 | 78.3%
COc1ccc(-n2cnc3cc(C(=O)N4CCCCC4)ccc32)cc1 | 105%
CO[C@H]1/C=C/O[C@@]2(C)Oc3c(C)c(O)c4c(c3C2=O)C(=O)C(/C=N/N(c2ccccc2)c2ccccc2)=C(NC(=O)/C(C)=C\C=C\[C@H](C)[C@H](O)[C@@H](C)[C@@H](O)[C@@H](C)[C@H](OC(C)=O)[C@@H]1C)C4=O | -12.5% (active)
O=C(NOCCO)c1cc(CN2OCCCC2=O)c(F)c(F)c1Nc1ccc(I)cc1F | 18.2%
O=C(O)C(C(=O)O)c1cccc2ccccc12 | 98.6%
Cc1cccc(OCC(O)CN2CCN(c3ccc(Cl)cc3)CC2)c1 (stereo not given) | 97.9%
O=C(N/N=C(\CS(=O)(=O)c1ccccc1)c1cc2ccccc2oc1=O)c1ccccc1 | 105%
O=C(/C=C/c1ccccc1)Nc1ncc(Cc2ccccc2Cl)s1 | -10.1% (active)
O=C(NCCN1CCCCC1)n1cc(-c2ccncc2)c(-c2ccc(Cl)c(O)c2)n1 | 71.1%
COc1cc2c(cc1O)CCc1cc(O)cc(OC)c1-2 | 76.4%
CCCCCCCCCCCCCCCCCCOc1cccc(CC(=O)OCC[N+](CC)(CC)CC)c1 | 9.38% (active)

Structure (SMILES) | growth
COC(=O)C1C2CC3c4[nH]c5cc(OC)ccc5c4CCN3CC2CC(OC2CCCCO2)C1OC (stereo not given) | 98.7%
Cn1cc(-c2noc(-c3cn(C)c4ncc(F)cc34)n2)c2cc(Cl)ccc21 | 82.6%
COc1cc(-c2cc(-c3ccc(Nc4ncnc5cc(Cl)ccc45)cc3)nc(N3CCCCC3)n2)cc(OC)c1OC | 91.6%
CC(=O)N1N=C(c2ccc(C)cc2)CC1c1ccc(Oc2ccc(Br)cc2)cc1 (stereo not given) | 94%
COc1cc2c(c(O)c1Cl)C(=O)c1c(O)cc(C[C@H](C)O)cc1[C@H]2[C@H]1c2cc(C[C@H](C)O)cc(O)c2C(=O)c2c1cc(OC)c(Cl)c2O | 1.89% (active)
N=C1C(c2nc3ccccc3s2)=C(O)CN1c1cc(Cl)cc(Cl)c1 | 35.5%
O=C(CCl)Nc1ccc2c(c1)C(=O)c1ccc(NC(=O)CCl)cc1C2=O | -59.7% (active)
Nc1nc(N)c2c(n1)NC(c1cccc(Nc3ccnc4cc(C(F)(F)F)ccc34)c1)CC(c1ccc(Br)cc1)=N2 (stereo not given) | 43.1%
O=C(c1ccccc1)c1cccc(C(Br)Br)c1 | 87.6%
COc1cc(NCCCN(CC(C)C)CC(C)C)c2ncccc2c1 | 89.8%
COc1cc(/C=N/Nc2ncc(-c3cc4cc5c(cc4o3)OCO5)s2)cc(OC)c1OC | 14.7%
CCCCCN1C=C/C(=C\C(=O)N(C)c2ccccc2Br)c2ccccc21 | 76.9%
O=C1C=CC(=O)N1C1CCCCCCCCCCC1 | -9.95% (active)
CCN(c1ccc(Cl)cc1)c1nc(-c2ccc([N+](=O)[O-])cc2)cs1 | 96.1%
O=C1/C(=C/c2ccccc2O)CC/C1=C\c1ccccc1O | 11.9%
O=C1/C(=C/c2ccc(O)cc2)Oc2ccc(Cl)cc21 | 81%
COc1ccc(/C=C\C(=O)/C=C/c2ccc(OC)cc2)cc1 | 50.2%
O=c1oc2ccc(Cl)cc2c(=O)n1-c1ccc(I)cc1F | -46.3% (active)
CC(Cc1cccc(C(F)(F)F)c1)NCCOC(=O)c1ccccc1 (stereo not given) | 102%
C=C1C(=O)O[C@H]2[C@H]1CC/C(COC(=O)CCCCCCC(=O)OC/C1=C/CC[C@@]3(C)O[C@H]3[C@H]3OC(=O)C(=C)[C@@H]3CC1)=C\CC[C@@]1(C)O[C@@H]21 | -13.8% (active)

Source: PubChem BioAssay (NCI)
